# Assay results from PubChem BioAssay (NCI).
# About 83,000 compounds went through this panel and 20% of them were active in at least one assay; those are over-represented in the sample as a whole.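 Cells were grown in 96-well plates and exposed to the test compound at a single concentration for 48 hours; results are reported as percent growth, with values below 10 considered active.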 A number with no mark means an inactive call. Active and inactive are the calls of the source.
# Tests used:
# Assay in all cases: NCI-60 one-dose screen, 48 h (100 = growth as untreated, 0 = no growth, -100 = all killed)
# Conditions in all cases: 10 µM
# NCI-H23 lung = test system: NCI-H23 lung
# NCI-H226 lung = test system: NCI-H226 lung
# NCI-H322M lung = test system: NCI-H322M lung
# HOP-62 NSCLC = test system: HOP-62 NSCLC
# NCI-H460 lung = test system: NCI-H460 lung
# HOP-92 NSCLC = test system: HOP-92 NSCLC
# NCI-H522 lung = test system: NCI-H522 lung
# A549/ATCC NSCLC = test system: A549/ATCC NSCLC
# 786-0 renal = test system: 786-0 renal
# COLO 205 colon = test system: COLO 205 colon
SMILES,growth (NCI-H23 lung),growth (NCI-H226 lung),growth (NCI-H322M lung),growth (HOP-62 NSCLC),growth (NCI-H460 lung),growth (HOP-92 NSCLC),growth (NCI-H522 lung),growth (A549/ATCC NSCLC),growth (786-0 renal),growth (COLO 205 colon)
CCCCn1c(=O)[nH]c(N)c(C(c2ccc(Cl)cc2)c2c(N)[nH]c(=O)n(CCCC)c2=O)c1=O,53.9%,58.7%,63.6%,59.1%,32%,54.7%,37.9%,40.2%,41%,43.9%
CCc1ccc(-c2nnc(COc3ccc(-c4nc5cc(Cl)c(Cl)cc5[nH]4)cc3OC)o2)cc1,67.8%,103%,83.6%,102%,24.5%,72.2%,82.8%,39.3%,77.1%,57.1%
O=C(O)c1cc(C(F)(F)F)cc(C(F)(F)F)c1,101%,111%,102%,103%,107%,121%,102%,101%,93.7%,113%
CS(=O)(=O)Nc1ccc([N+](=O)[O-])cc1Oc1ccccc1,92.6%,96%,103%,93%,102%,51.8%,92.6%,89.3%,98.4%,99.7%
Cc1cccc2c(Nc3ccc(NS(C)(=O)=O)cc3)c3ccc([N+](=O)[O-])cc3nc12,-17.6% (active),-20.8% (active),36.4%,14%,-34.6% (active),-16.7% (active),-68.3% (active),1.51% (active),5.57% (active),34.9%
Nc1nc2c(ncn2C2OC3COP(=O)(O)OC4C(COP(=O)(O)OC2C3O)OC(n2cnc3c(N)ncnc32)C4O)c(=O)[nH]1 (stereo not given),106%,75.6%,105%,94%,108%,109%,103%,109%,103%,98.1%
S=c1c2ncccc2c(-c2ccccn2)nn1Cc1ccccn1,90.6%,104%,102%,85.3%,108%,94.7%,88.5%,81%,96.9%,92.8%
C=CCNC(=S)NN,98.2%,106%,82.4%,81.2%,99%,84.6%,91.6%,69.6%,98.4%,107%
CCCCC(CC#N)(CCC)CCC,105%,109%,95.6%,116%,109%,99.7%,97.5%,94.4%,95.5%,106%
Cc1cnc(C=O)c2cccc([N+](=O)[O-])c12,98.7%,77.7%,103%,91.7%,106%,61.2%,96%,104%,99.7%,106%
CN(C)CCCN1c2ccccc2Sc2ccc(C(F)(F)F)cc21,47%,54.7%,37.1%,37.2%,13.8%,-9.96% (active),-15.2% (active),53.3%,9.65% (active),-77.8% (active)
O=NN(CCCl)C(=O)NCc1ccc(-c2ccc(CNC(=O)N(CCCl)N=O)cc2)cc1,103%,96.7%,86.2%,91.5%,97.8%,96.5%,81.7%,87.1%,94.8%,104%
C/C=C\COc1cc(C)c(Cl)cc1Cl,111%,87.5%,104%,109%,103%,85.5%,119%,91.8%,108%,107%
C#Cc1ccc(-n2c(/C=C/c3cc(OC)c(OC)c(OC)c3)nc3ncccc3c2=O)cc1,73.6%,56.1%,68.3%,66.2%,72.6%,6.32% (active),7.99% (active),44.1%,75.9%,31.1%
CCCCCCCCCCCCc1ccc(C(=O)/C=C/C(=O)O)cc1,78.6%,121%,116%,93%,94.2%,46.4%,-24.2% (active),78.4%,-3.51% (active),21.6%
COc1ccc(-c2ccccc2)cc1C(=O)c1ccc(-c2ccccc2)cc1,73.6%,88.2%,75.5%,70.4%,88.9%,88.4%,42.7%,63.7%,77.4%,82.5%
Cc1ccc(NS(=O)(=O)c2ccccc2)c(NS(=O)(=O)c2ccccc2)c1,87.1%,105%,109%,86.5%,102%,93.5%,102%,103%,108%,97.5%
COc1cccc2c1C(=O)c1c(O)c3c(c(O)c1C2=O)C[C@@](O)(C(=O)COC(=O)c1ccccc1)C[C@@H]3OC1CC(N)C(O)C(C)O1 (stereo not given in full),-65.6% (active),-71.9% (active),-95.7% (active),-96.8% (active),-80.9% (active),-77.9% (active),-85.8% (active),-85.1% (active),-83.9% (active),-90.9% (active)
Cc1cc(Cl)ccc1Nc1nc(C(F)(F)F)ccc1C(=O)N/N=C/c1ccccc1Cl,16.9%,-12.4% (active),9.54% (active),-6.31% (active),5.74% (active),-1.9% (active),-2.69% (active),13.5%,-40.1% (active),4.36% (active)
CCCCCC(=O)N1c2ccccc2NC2=C(C(=O)CC(c3ccc(OC)c(OC)c3)C2)C1c1ccc(C(F)(F)F)cc1 (stereo not given),51.5%,64.8%,70.6%,54.8%,76.9%,66.4%,37.5%,58.5%,65.8%,69.2%
Cn1c([N+](=O)[O-])cnc1/C=C1\Oc2ccc(Br)cc2C1=O,-9.69% (active),-38.1% (active),-10.5% (active),-23.7% (active),-35% (active),-32% (active),-49.4% (active),-24.8% (active),-52.9% (active),-42.1% (active)
CC(C)C[C@H](NC(=O)Cn1ccc(Nc2ccccc2)cc1=O)B(O)O,44.1%,-71.1% (active),91.5%,49.5%,77.3%,1.31% (active),-24% (active),71.4%,33.1%,40.8%
CC(=O)c1ccc(NCn2nc(-c3ccc(Cl)cc3)oc2=S)cc1,104%,106%,110%,69.9%,106%,104%,92%,79.2%,105%,107%
CCOc1nc(-c2ccccc2)cc2c(O)c(C(=O)NCCCO)[nH]c(=O)c12,103%,94.7%,106%,91.1%,110%,66%,77.4%,106%,106%,118%
Cc1cc(C#Cc2ccccc2)ccc1-n1c(/C=C/c2cc(O)ccc2O)nc2ccccc2c1=O,-11.6% (active),-41% (active),-19.5% (active),-33.1% (active),-48.5% (active),-17.9% (active),-74.6% (active),8.93% (active),17.4%,-65.9% (active)
CC1(C)CNC(=O)N1,104%,92.8%,109%,92.6%,106%,87%,83.9%,93.3%,94.3%,101%
CC1=CSC2=NC(c3ccc(Cl)c(Cl)c3)=CC(c3ccc(Cl)cc3)N12 (stereo not given),32.3%,38.1%,-4.79% (active),30.9%,53.7%,-42.1% (active),-20.7% (active),51.1%,22.3%,104%
